This note sets out measurements from PubChem BioAssay (Tox21).

Several values for one entry are separate records, joined by “and”; a condition that tells them apart may be missing. Identical values can stand only once. Records with an inconclusive call do not appear. Where a call stands in place of a potency, no number is given. Activity calls are given as the source filed them. Calls come from the whole dose curve.
Potency is the fitted concentration of half-maximal effect.

This test is described as follows: p53 small molecule agonists, cell-based qHTS assay: qHTS cell viability counter screen (AID 1963581). Note: nearly all actives have a fitted effect of over 45% in size. The note with it: p53RE-bla HCT-116 viability, ATP luminescence, 16 h; series mostly up to 66 µM. The method, boiled down:
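In the same plates used for the p53 bla reporter, HCT-116 cells given compounds for 16 h at 37 C received CellTiter-Glo; luminescence was recorded 30 min later at room temperature.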
Background: Quantitative high-throughput screening tests each substance at several concentrations.
As to `COc1ccc(NC(C)=O)cc1`, the Potency entry was “inactive”.
As for `c1cnc2cc3c(cc2n1)C1CNCC3C1`, the Potency result was “inactive”.
For `OCc1c2ccccc2cc2ccccc12`, the Potency result is “inactive”.
For `Oc1ccc(Cl)cc1Sc1cc(Cl)ccc1O`, the Potency was 18.2 µM (active) and 17.8 µM (active).
As for `CCCc1ccccc1`, the Potency entry was “inactive”.
For `CC(=O)CC(C)=O`, the Potency entry was “inactive”.
With `C=CC(=O)OCCCCCC`, the Potency is 363 nM (active).
In the case of `CC(C)(C)C(=O)OCOP(=O)(COCCn1cnc2c(N)ncnc21)OCOC(=O)C(C)(C)C`, the Potency result was “inactive”.
Turning to `Oc1ccc(C(c2ccc(O)cc2)C(Cl)(Cl)Cl)cc1`, the Potency result is “inactive”.
Under `Nc1cc(S(=O)(=O)O)cc2cc(S(=O)(=O)O)cc(O)c12` stands “inactive”; under `N=C(N=C(N)N)N1CCOCC1`, “inactive”.
With `Oc1c(Cl)ccc(Cl)c1Cl`, the Potency entry was “inactive”.
Under `CC1=CC[C@@]23C[C@@H]1C(C)(C)[C@@H]2CC[C@H]3C` stands “inactive”.
Turning to `O=C(O)c1cccc(C(F)(F)F)c1`, the Potency result was “inactive”.
Under `CC(O)Cn1cnc2c1c(=O)n(C)c(=O)n2C` (stereo unspecified) stands “inactive”; under `CN(C)CCOC(c1ccc(Cl)cc1)c1ccccn1` (stereo unspecified), “inactive”; under `O=C(O)c1cc(-c2ccccc2)nc2ccccc12`, “inactive”.
With `Cc1ccc(N(C)C)cc1`, the Potency entry was “inactive”.
Under `C/C=C/C(=O)CCCC` stands “inactive”.
`CC(C)(c1ccc(O)cc1)c1ccc(O)cc1`: the Potency result was “inactive”.
With `CC(C)=O`, the Potency entry is “inactive”.
Regarding `C=CC(C)CCC=C(C)C` (stereo unspecified), the Potency result was “inactive”.
Under `O=C(O)C(=O)Nc1cccc(-c2nn[nH]n2)c1` stands “inactive”; under `OCCOc1ccc(OCCO)cc1`, “inactive”; under `CC1=C(CC(=O)O)c2cc(F)ccc2/C1=C\c1ccc(S(C)=O)cc1` (stereo unspecified), “inactive”.
In the case of `CC(C)CCCCCCc1ccc(O)cc1`, the Potency was 45800 nM (active).
